A selection follows.
aSyn 5UTR act: Activators via SNCA 5'UTR binding, MLPCN; 7.1% of 300,000 active; alpha-synuclein 5'UTR reporter, activators screen; activity score, % (tested at 7.5 µM), hits read low; AID 1814, 2009; in the data active means activity score below about -60%
Starred values were filed as active, the others as inactive.

SMILES | aSyn 5UTR act
CNc1oc(-c2ccccc2)nc1C#N | -62*
COc1ccc(CCC(=O)NCCOc2ccccc2Cl)cc1 | -92*
Cc1ccccc1OCC(=O)Nc1sc2c(c1C#N)CCC2 | -68*
Cc1cc(Cl)ccc1OCC(=O)Nc1ccccc1CO | -81*
COc1ccc(C(=O)Nc2cccc(-c3ccc(N4CCOCC4)nn3)c2)cc1OC | -70*
COCCn1c(C)cc(C(=O)CSc2nnc(C)s2)c1C | 100
CCCC(=O)NC(c1cccs1)c1cc(Cl)c2cccnc2c1O (stereo not given) | 99
COc1ccc(/C(C)=N/Nc2nncc3ccccc23)cc1 | -113*
CCOC(=O)N1CCN(C(=O)CCNS(=O)(=O)c2ccc3c(c2)c(=O)n(C)c(=O)n3C)CC1 | -153*
CCOC(=O)c1ccc(Nc2nc(C)cc(C)n2)cc1 | -104*
C/C(=N\Nc1nccnc1Cl)c1ccc(F)cc1 | -104*
Clc1cccc(Cl)c1Cn1nnc(N2CCCC2)n1 | -64*
Cc1nc2cc3nc(C)sc3cc2s1 | -80*
CCCN1CCC(=O)N([C@H](CSc2ccc(OC)cc2)c2ccccc2)CC1 | -77*
CN(C)/C=C(\C#N)C(=O)Nc1ccc(F)c(Cl)c1 | -143*
CC(C)c1cc(C(=O)Nc2ccc3c(c2)OCO3)no1 | -173*
O=C(C[n+]1ccc(C(=O)N/N=C/c2ccc(OCc3ccccc3)cc2)cc1)c1ccccc1 | -138*
Cc1ccc(NC(=O)COc2ccccc2C(=O)Nc2ccccc2)cc1Cl | -82*
O=C1c2ccccc2CN1CCSC(=S)N1CCSCC1 | -109*
CCN(CC)c1ccc(NC(=O)c2ccc(Br)o2)cc1 | -151*
CC(C)[C@H](NC(=O)c1cccc(S(=O)(=O)N2CCOCC2)c1)C(=O)Nc1nc2ccccc2s1 | -72*
O=C(Cn1nc(C(=O)O)c2ccccc2c1=O)Nc1nc(-c2ccccc2)cs1 | -71*
Cc1cc(Cl)ccc1OCCCC(=O)N1CCCCC1 | -101*
Cc1cc(C)c2nc(N3CCCC(C(=O)NC4CCCC4)C3)sc2c1 (stereo not given) | -90*
Nc1ccc2c(c1Cl)C(=O)c1ccc(N)c(Cl)c1C2=O | -88*
SMILES | aSyn 5UTR act
C(=C\c1cc(/C=C/c2ccccc2)ncn1)/c1ccccc1 | -145*
Cc1ccc(C)c(NC(=O)c2cc(=O)c3ccccc3o2)c1 | -134*
C=C1C(=O)O[C@@H]2[C@H]1[C@@H](OC(=O)/C(C)=C/C)C/C(C)=C\C(=O)/C=C(\C)[C@@H]2O | -311*
COc1cccc(N/N=C/c2cccc(Br)c2O)c1 | -117*
CCCN=C(C)C1=C(O)c2ccccc2C1=O | -94*
O=C(N/N=C/c1cn(Cc2cccc(F)c2)c2ccccc12)c1cc(O)cc(O)c1 | 59
CCC(=O)N1CCN(c2nc3ccccc3s2)CC1 | -105*
COc1ccc(C(=O)Cn2cnc3ccccc3c2=O)c(OC)c1 | -96*
NC(=NCc1ccco1)NC(=O)c1ccc(Cl)cc1 | -128*
CCOC(=O)C1CCN(c2ncnc3c2cnn3-c2ccc(Cl)cc2)CC1 | 65
O=C(Nc1cccc(Br)c1)c1ccn[nH]1 | -102*
CCOC(=O)c1sc(NC(=O)c2cccs2)cc1C | -88*
COc1cc(SC)ccc1C(=O)Nc1cccc(C)n1 | -88*
O=C(Nc1cnccn1)Nc1ccc(Cl)cc1Cl | -62*
Cc1ccc2nc(-c3ccc(N4C(=O)CC(N5CCC(C(N)=O)CC5)C4=O)cc3)sc2c1 (stereo not given) | -72*
COc1ccccc1NC(CC(=O)c1ccccc1)C(=O)OCC(=O)c1ccc(C)cc1 (stereo not given) | -190*
NC(=O)c1ccccc1NC(=O)COc1ccc2c(c1)OCO2 | -87*
COCC(=O)Nc1c(C(=O)Nc2ccccc2OC)oc2ccccc12 | -147*
N#Cc1cc2c(nc1SCC(N)=O)CCCCC2 | -77*
Cc1ccc(C)c(NC(=S)Nc2ncccc2C)c1 | -136*
CCC1CCCCN1C(=O)c1cc(-c2ccc(Cl)c(Cl)c2)on1 (stereo not given) | -94*
Cc1ccc(N(C(=O)Nc2ccccc2)C2=NCC(C)S2)cc1 (stereo not given) | -62*
Cc1ccsc1/C=N/N1CCN(c2ccccc2)CC1 | -148*
Cc1ccc2nc(N(CCCN(C)C)C(=O)c3ccc4ncsc4c3)sc2c1 | -84*
c1ccc(NC2=Nc3ccccc3CC2)cc1 | -179*
SMILES | aSyn 5UTR act
C/C(=N\OC(=O)c1ccc(F)cc1)c1sc(-c2ccccc2)nc1C | -158*
O=C(Nc1ccc(N2CCCC2)cc1)c1ccc(Cl)cc1Cl | -88*
CCCCCC(=O)N/N=C(\C)c1ccccn1 | 67
CCCOC(c1ccccc1)(c1ccc(C(F)(F)F)cc1)C(Oc1nc(C)cc(C)n1)C(=O)O (stereo not given) | 61
CCOC(=O)c1sc(NC(=O)c2cncc(Br)c2)nc1C | -105*
Nc1nc(Nc2ccccc2)nc(N2CCCC2)c1[N+](=O)[O-] | -81*
Cc1cccc(Cn2cc(SCC(=O)Nc3nccs3)c3ccccc32)c1 | -156*
Clc1ccccc1OCc1nnc(-c2ccccc2)o1 | -109*
NC(=O)c1c(NC(=O)c2ccncc2)sc2c1CCCC2 | -121*
N#CC1=C(SCC(=O)c2ccccc2)NC2=C(C(=O)CCC2)C1c1ccco1 (stereo not given) | -305*
NC(=O)c1sc2nc3c(c(-c4ccc(Cl)cc4)c2c1N)CCCC3 | 66
COc1ccc(-c2ccc(NC(=O)c3ccc(Br)o3)cc2)nn1 | -110*
C/C(=N\NC(=O)c1ccccc1N)c1ccc(NC(=O)Cc2ccccc2)cc1 | -68*
C/C(=N\Nc1cc(N2CCOCC2)ncn1)c1ccccc1 | -79*
CCc1nc2ccc(C(=O)NCCc3ccc(OC)cc3)cc2nc1CC | -138*
O=C(NCC1CCCO1)c1ccccc1-c1nc(-c2ccc(Cl)cc2)no1 (stereo not given) | -74*
Cc1ccc(-n2nc3ccc(N)cc3n2)c(C)c1 | 66
C[C@@H]1[C@@H](Sc2ccccc2)CC(=O)O[C@@H]1c1ccc(-c2ccccc2)cc1 | -182*
O=C(Nc1ccc2c(c1)OCO2)c1cccc(S(=O)(=O)N2CCCC2)c1 | -104*
Cc1ccc(NC(=O)OC(C)CNC(=O)Oc2cccc(C)c2)cc1 (stereo not given) | -93*
C(/C=C/c1ccccc1)=N/N1CCN(c2ccccc2)CC1 | -136*
CCSc1nnc(NC(=O)COc2ccccc2[N+](=O)[O-])s1 | -114*
CC(=O)Nc1cccc(OCC(=O)Nc2ccc(F)cc2)c1 | -78*
O=C(NCC1CCCO1)c1ccc([N+](=O)[O-])o1 (stereo not given) | -90*
Cc1cc(C(=O)Nc2sc3c(c2C#N)CCC3)no1 | -107*
Cc1nc(N2CCN(S(=O)(=O)c3ccccc3)CC2)c2cc(-c3ccccc3)sc2n1 | -113*

Screening results (PubChem)
